Test results from PubChem BioAssay (NCATS).
Several values for one entry are separate records, joined by “and”; a condition that tells them apart may be missing. Identical values can stand only once. Results filed as inconclusive are left out. Activity calls are given as the source filed them. The call rests on the fitted dose curve; in most records, active means well fitted cell-killing curve with a large enough effect; inconclusive means small, poorly fitted or top-dose-only effect, or effect the other way; inactive means no such curve, though single readings can be large or run the other way.
Potency means the concentration at half of the fitted maximal effect.

Test: Viability qHTS for spleen associated tyrosine kinase inhibitor (SYKi) drug resistant MV4-11 cells (AID 1963824); further: nearly all actives have a fitted effect of over 35% in size
Settings: SYKi-resistant MV4-11 viability, CellTiter-Glo, 72 h; series mostly up to 45 µM; viability, % of control: at the top concentration
How it was run: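 SYK inhibitor-resistant MV4-11 AML cells, 500 per well, added to predispensed compounds and incubated 72 hr at 37 C, 5% CO2. Viability measured by CellTiter-Glo luminescence after 10 min at room temperature.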
In the case of `CCN1CCC(n2cc(CNc3cc(Cl)c4ncc(C#N)c(Nc5ccc(F)c(Cl)c5)c4c3)nn2)CC1`, the Potency is reported as 11.6 µM (active).
With `Cc1nc2c(-c3cnc(N)nc3)nc(N3CCOCC3)nc2n1C(C)C` the Potency was 326 nM (active) and 468 nM (active).
For `O=C(Nc1ncc(-c2cc(C(F)F)nn2-c2c(Cl)cccc2Cl)s1)C1CC1`, the Potency was 0.372 µM (active).
For `Clc1ccc(C(Cn2ccnc2)OCc2ccc(Sc3ccccc3)cc2)c(Cl)c1` (stereo not given), the Potency was 6.61 µM (active).
For `CO[C@@H]1[C@H](N(C)C(=O)c2ccccc2)C[C@H]2O[C@]1(C)n1c3ccccc3c3c4c(c5c6ccccc6n2c5c31)C(=O)NC4`, the Potency was 51.7 nM (active) and 59 nM (active).
With `O=C1c2c(O)ccc(O)c2C(=O)c2c(NCCNCCO)ccc(NCCNCCO)c21` the Potency was 59.6 nM (active) and 20.9 nM (active).
In the case of `CN1N=C(N)c2cn([C@@H]3O[C@H](COP(=O)(O)O)[C@@H](O)[C@@H]3O)c3ncnc1c23`, the Potency is reported as 0.0742 µM (active).
For `O=C1CCC[C@@H]2[C@H]3CCC[N+]4([O-])CCC[C@@H](CN12)[C@@H]34` (stereo not given in full), the “viability, % of control” value was 93.7% (inactive).
In the case of `CN1CCc2c(n(Cc3ccc(C(=O)NO)cc3)c3ccccc23)C1`, the Potency is reported as 18.6 µM (active).
With `Nc1nccc(Oc2ccc(NC(=O)c3c[nH]cc(-c4ccc(F)cc4)c3=O)cc2F)c1Cl` the Potency was 0.0291 µM (active).
For `CC(C)C(=O)Nc1ccc([N+](=O)[O-])c(C(F)(F)F)c1`, the Potency was 10.6 µM (active) and 18.6 µM (active).
With `O=C(Nc1ccc([N+](=O)[O-])cc1Cl)c1cc(Cl)ccc1O` the Potency was 1.16 µM (active) and 742 nM (active).
For `COc1ccccc1[C@H](c1cccc2ccccc12)[C@@](C)(C#N)C(=O)N1CCC(c2cccc(C(F)(F)F)c2)CC1`, the Potency was 8.33 µM (active).
In the case of `Cc1cc(-c2ccc(CC(=O)Nc3ccc(-c4cccnc4)cc3)cc2)ccn1`, the Potency is reported as 11.8 µM (active).
For `CCCCCCCCCCCC(CC1OC(=O)C1CCCCCC)OC(=O)C(CC(C)C)NC=O` (stereo not given), the Potency was 3.72 µM (active).
In the case of `COc1cc(OC)c(NC(=O)Nc2cc(C)on2)cc1Cl`, the Potency is reported as 6.61 µM (active).
With `O=C(NCc1ccncc1)C12C[C@H]3C[C@@H](C1)CC(c1ccc(Cl)cc1)(C3)C2` the Potency was 11.8 µM (active).
With `O=c1c(O)c(-c2ccc(O)c(O)c2)oc2cc(O)ccc12` the Potency was 5.8 µM (active) and 9.34 µM (active).
In the case of `Cc1cc(Nc2cc(N3CCN(C)CC3)nc(Sc3ccc(NC(=O)C4CC4)cc3)n2)n[nH]1`, the Potency is reported as 0.0291 µM (active).
With `CCC[C@H](Nc1nc(-c2ccc(NC(=O)NCC)c(OC)c2)ncc1C)c1cccnc1` the Potency was 0.118 µM (active).
For `O=C(O)CCCCC(CCSCc1ccccc1)SCc1ccccc1` (stereo not given), the Potency was 13.2 µM (active).
In the case of `COc1cc2ncnc(-n3nc(-c4ccccn4)nc3N)c2cc1OC`, the Potency is reported as 2.63 µM (active).
In the case of `CN(C)[C@@H](CCOc1cccc2ccccc12)c1ccccc1`, the Potency is reported as 23.7 µM (active).
With `NCCCC(O)(P(=O)(O)O)P(=O)(O)O` the “viability, % of control” value was 65.3% (inactive).
For `CN(C)c1nc(Cc2ccc(NC(=O)c3ccc4ccccc4c3)cc2)nc(Cl)c1CC(=O)O`, the “viability, % of control” value was 73.1% (inactive).
With `CCCCC(C)(C)[C@H](O)C=C[C@H]1[C@H](O)CC(=O)[C@H]1CC=CCCCC(=O)O` the Potency was 0.148 µM (active).
In the case of `CCc1c2c(nc3ccc(O)cc13)-c1cc3c(c(=O)n1C2)COC(=O)[C@]3(O)CC`, the Potency is reported as 0.0083 µM (active).
For `CCc1cccc(CC)c1NC(=O)N1Cc2[nH]nc(NC(=O)c3ccc(N4CCN(C)CC4)cc3)c2C1`, the Potency was 1.03 µM (active) and 1.05 µM (active).
With `OC[C@H]1OC(O)C[C@@H](O)[C@H]1O` (stereo not given in full) the “viability, % of control” value was 119% (inactive).
For `O=C(Nc1cccc2c(=O)cc(-c3nn[nH]n3)oc12)c1ccc(OCCCCc2ccccc2)cc1`, the “viability, % of control” value was 96.4% (inactive).
With `Oc1cc(-c2nc(-c3ccccc3)[nH]c2-c2ccncc2)ccc1Cl` the Potency was 5.9 µM (active) and 3.66 µM (active).
For `Nc1nc(NCCNc2ncc(-n3ccnc3)c(-c3ccc(Cl)cc3Cl)n2)ccc1[N+](=O)[O-]`, the Potency was 3.72 µM (active).
For `CCN(CC)CCCCNc1nc2cc(Cl)c(Cl)cc2nc1-c1ccc(-c2cccs2)s1`, the Potency was 4.68 µM (active).
With `COc1ccc2c(c1)CC[C@@H](CN(C)CC(=O)O)[C@H]2c1ccccc1` the “viability, % of control” value was 86.2% (inactive).
For `CCN(CC)CCCCNc1ncc2c(n1)N(C)C(=O)N(c1c(Cl)c(OC)cc(OC)c1Cl)C2`, the Potency was 14.8 µM (active).
In the case of `Nc1nc2c(c(=O)[nH]1)N(C=O)[C@H](CNc1ccc(C(=O)N[C@@H](CCC(=O)O)C(=O)O)cc1)CN2`, the “viability, % of control” value is reported as 85.6% (inactive).
For `Nc1nc(Cl)nc2c1ncn2[C@@H]1O[C@H](CO)[C@@H](O)[C@H]1F`, the Potency was 0.164 µM (active).
In the case of `C[C@@H]1C[C@H]2[C@@H]3CCC4=CC(=O)C=C[C@]4(C)[C@@]3(Cl)[C@@H](O)C[C@]2(C)[C@@]1(OC(=O)c1ccco1)C(=O)CCl`, the Potency is reported as 8.41 µM (active) and 4.68 µM (active).
For `CC1(COc2ccc3c(c2)ncn3-c2ccc3cccc(N4CCC(N)CC4)c3n2)COC1`, the Potency was 11.6 nM (active) and 10.5 nM (active).
In the case of `C[N+](C)([O-])CCNc1ccc(NCC[N+](C)(C)[O-])c2c1C(=O)c1c(O)ccc(O)c1C2=O`, the Potency is reported as 0.934 µM (active).
